PubChem BioAssay (Tox21)
Several values for one entry are separate records, joined by “and”; a condition that tells them apart may be missing. Equal entries are not always repeated. Results filed as inconclusive are left out. Where a call stands in place of a potency, no number is given. A structure can be active in one record and inactive in another. Activity calls are given as the source filed them. Unless noted, the call rests on the fitted dose curve; in most records, active means well fitted curve in the direction sought with a large enough effect in the repeat runs; inconclusive means weak or mixed curves; inactive means no such curve, though single readings can be large; an effect the other way counts as inactive or inconclusive.

Key:
[1] = qHTS assay for small molecule agonists of the p53 signaling pathway (AID 651631; calls by dose curve; further: nearly all actives have a fitted effect of over 15% in size; further: potency means the concentration at half of the fitted maximal effect)
Procedure, shortened: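 Agonist mode screen using a stably integrated beta-lactamase gene under p53 response elements in HCT-116 cells. Compound exposure lasts 16 h at 37 °C; fluorescence intensity is measured following 2 h FRET substrate loading.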

[2] = qHTS assay for small molecules that induce genotoxicity in human embryonic kidney cells expressing luciferase-tagged ATAD5 (AID 651632); further: nearly all actives have a fitted effect of over 15% in size; further: potency means the concentration at half of the fitted maximal effect
Procedure, shortened: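 Luminescent reporter readout, HEK293T ATAD5-luc line: 16 hr drug exposure (37C, 5% CO2) followed by Amplite, 30 min RT.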

[3] = qHTS assay for small molecule agonists of the p53 signaling pathway - cell viability (AID 651633; calls by dose curve; further: nearly all actives have a fitted effect of over 30% in size; further: potency means the concentration at half of the fitted maximal effect)
Procedure, shortened: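 p53RE-bla cells, seeded at 4,000 per well and rested 5 h at 37 C/5% CO2, received compounds in DMSO for 16 h at 37 C. CellTiter-Glo was then added, and luminescence was read after 30 min at room temperature to gauge cytotoxicity.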

[4] = qHTS assay for small molecules that induce genotoxicity in human embryonic kidney cells expressing luciferase-tagged ATAD5 - cell viability (AID 651634; calls by dose curve; further: nearly all actives have a fitted effect of over 25% in size)
Procedure, shortened: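 Viability read: CellTiter-Fluor fluorescence, 30 min at 37C. Cells: HEK293T, luciferase-tagged ATAD5. Exposure: 15.5 hr, 37C, 5% CO2, compound or DMSO vehicle.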

[5] = qHTS assay for small molecule disruptors of the mitochondrial membrane potential - cell viability (AID 720634; calls by dose curve; further: nearly all actives have a fitted effect of over 20% in size; further: potency means the concentration at half of the fitted maximal effect)
Procedure, shortened: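 HepG2, 1 hr compound, 37 C. ATP luminescence via CellTiter-Glo, 30 min RT, same well as m-MPI.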

[6] = qHTS assay to test for compound auto fluorescence at 590 nm (red) in HepG2 cells (AID 720674)
Procedure, shortened: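 Rose Bengal sodium served as the red fluorophore standard. HepG2 monolayers (overnight attachment, MEM with 10% FBS) were exposed to test compounds for 1 hr at 37 C and read at Ex 540/Em 590 nm.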

[7] = qHTS assay to test for compound auto fluorescence at 535 nm (green) in HepG2 cells (AID 720675)
[8] = qHTS assay to test for compound auto fluorescence at 460 nm (blue) in HEK293 cells (AID 720678)
Procedure, shortened: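 Blue-channel (Ex/Em 405/460 nm) intensity measured in HEK293 cultures after overnight compound exposure at 37C; signal expressed relative to triamterene. Cells plated 2,000 per well in 10% dialyzed FBS medium and allowed 4-5 hr to attach.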

[9] = qHTS assay to test for compound auto fluorescence at 590 nm (red) in HEK293 cells (AID 720679)
Procedure, shortened: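 Red-channel autofluorescence (Ex/Em 540/590 nm; Rose Bengal sodium reference) was measured after overnight 37C, 5% CO2 exposure of attached HEK293 cells, 2,000 per well in medium with 10% dialyzed FBS.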

[10] = qHTS assay to test for compound auto fluorescence at 460 nm (blue) in HEK293 cell free culture (AID 720681)
Procedure, shortened: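 Test compounds were pinned into cell-free culture medium (DMEM with 10% FBS) and fluorescence was read directly at Ex/Em 405/460 nm. Signals were expressed as fluorescence equivalents of triamterene, with DMSO vehicle as control.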

[11] = qHTS assay to test for compound auto fluorescence at 590 nm (red) in HEK293 cell free culture (AID 720683)
Procedure, shortened: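 Tox21 10K library compounds were pinned into cell-free DMEM with 10% FBS and fluorescence was read at excitation 540 nm. Activity is expressed as Rose Bengal sodium equivalency.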

[12] = qHTS assay to test for compound auto fluorescence at 460 nm (blue) in HepG2 cell free culture (AID 720685)
Procedure, shortened: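 Compound (23 nL) or DMSO pinned into cell-free MEM with 10% FBS; blue fluorescence read at 405/460 nm excitation/emission, expressed as auto-fluorescence equivalency to triamterene.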

[13] = qHTS assay to test for compound auto fluorescence at 535 nm (green) in HepG2 cell free culture (AID 720686)
[14] = qHTS assay to test for compound auto fluorescence at 460 nm (blue) in HepG2 cells (AID 720687)
Procedure, shortened: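 Cells (2,000/well in MEM with 10% FBS) attached overnight at 37 C, then were exposed to compound or DMSO for 1 hr at 37 C, 5% CO2. Fluorescence read at Ex/Em 405/460 nm, expressed as triamterene-equivalent signal.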

[15] = target: Glucocorticoid receptor (Homo sapiens) (UniProt P04150); assay: qHTS assay to identify small molecule agonists of the glucocorticoid receptor (GR) signaling pathway (AID 720691; active means well fitted activation curve with a large enough effect in the signal ratio in the repeat runs, not every such curve was filed as active; the % refers to the signal ratio)
Chain of Glucocorticoid receptor (Homo sapiens) (P04150 whole entry, looked up): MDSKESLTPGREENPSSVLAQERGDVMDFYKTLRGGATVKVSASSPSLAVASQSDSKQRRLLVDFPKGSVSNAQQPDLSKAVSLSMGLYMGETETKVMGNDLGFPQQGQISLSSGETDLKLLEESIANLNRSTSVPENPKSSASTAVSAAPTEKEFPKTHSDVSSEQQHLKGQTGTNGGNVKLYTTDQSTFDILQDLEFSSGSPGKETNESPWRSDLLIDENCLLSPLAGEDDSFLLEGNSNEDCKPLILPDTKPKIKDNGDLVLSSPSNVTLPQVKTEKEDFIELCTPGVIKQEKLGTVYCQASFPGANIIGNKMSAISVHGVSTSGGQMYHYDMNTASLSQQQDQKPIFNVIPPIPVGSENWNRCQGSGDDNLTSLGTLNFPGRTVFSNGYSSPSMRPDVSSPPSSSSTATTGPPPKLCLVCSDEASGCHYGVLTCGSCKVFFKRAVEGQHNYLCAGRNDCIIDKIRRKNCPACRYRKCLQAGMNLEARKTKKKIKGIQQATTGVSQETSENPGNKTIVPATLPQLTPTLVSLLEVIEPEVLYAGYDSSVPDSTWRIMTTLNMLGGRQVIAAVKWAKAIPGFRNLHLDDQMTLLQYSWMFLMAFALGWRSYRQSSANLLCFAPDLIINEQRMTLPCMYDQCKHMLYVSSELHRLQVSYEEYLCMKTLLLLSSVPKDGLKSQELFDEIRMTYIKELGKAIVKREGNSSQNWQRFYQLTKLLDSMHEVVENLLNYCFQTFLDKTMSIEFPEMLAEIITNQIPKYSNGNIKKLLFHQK
Procedure, shortened: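 qHTS in GR-bla HeLa cells: 4 h settling at 37 C/5% CO2, 18 h compound incubation at 37 C, 2 h LiveBLAzer B/G FRET substrate at room temperature, fluorescence intensity measured.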

[16] = target: Glucocorticoid receptor (Homo sapiens) (UniProt P04150); assay: qHTS assay to identify small molecule antagonists of the glucocorticoid receptor (GR) signaling pathway (AID 720692; active means well fitted inhibition curve with a large enough effect in the signal ratio in the repeat runs, not every such curve was filed as active; the % refers to the signal ratio; further: potency means the concentration at half of the fitted maximal effect)
Procedure, shortened: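 Inhibition of glucocorticoid signalling is measured in HeLa cells with a GRE-controlled beta-lactamase reporter; cells are co-treated with compound and 5 nM dexamethasone (final) for 18 h before FRET substrate readout.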

[17] = qHTS assay for small molecule disruptors of the mitochondrial membrane potential (AID 720635); further: potency means the concentration at half of the fitted maximal effect
Procedure, shortened: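 HepG2 cells (2,000/well) attached overnight at 37C, then took compound for 1 hr at 37C, 5% CO2. Mito-MPS dye was added for 30 min; fluorescence was read at 490/535 nm (monomers) and 540/590 nm (aggregates).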

[18] = qHTS assay to test for compound auto fluorescence at 535 nm (green) in HEK293 cells (AID 720680)
[19] = qHTS assay to test for compound auto fluorescence at 535 nm (green) in HEK293 cell free culture (AID 720682)
Procedure, shortened: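 No cells present: wells hold DMEM supplemented with 10% FBS, into which compound or vehicle is pinned. Green emission is then recorded (485 nm excitation, 535 nm emission) and scaled to fluorescein.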

[20] = qHTS assay to test for compound auto fluorescence at 590 nm (red) in HepG2 cell free culture (AID 720684)
Procedure, shortened: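 Measured in medium alone (MEM containing 10% FBS) following pintool addition of compound; emission at 590 nm with 540 nm excitation, referenced to Rose Bengal sodium.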

Compound | Potency [1] | Potency [2] | Potency [3] | Potency [4] | Potency [5] | outcome [6] | outcome [7] | outcome [8] | outcome [9] | outcome [10] | outcome [11] | outcome [12] | outcome [13] | outcome [14] | Potency [15] | Potency [16] | Potency [17] | outcome [18] | outcome [19] | outcome [20]
C#C[C@]1(O)CC[C@H]2[C@@H]3CCC4=CC(=O)CC[C@]4(C)[C@H]3CC[C@@]21C | inactive | inactive | inactive | inactive | inactive | inactive | inactive | inactive | inactive | inactive | inactive | inactive | inactive | inactive | inactive | 1.69 µM (active) | – | – | – | –
CN(C)c1ccc(C(=O)c2ccc(N(C)C)cc2)cc1 | 605 nM (active) and 273 nM (active) | 27 µM (active) | inactive | inactive | – | inactive | inactive | inactive | inactive | – | inactive | – | inactive | – | inactive | – | 53.9 µM (active) | inactive | inactive | –
C=CCc1ccc2c(c1)OCO2 | inactive | – | inactive | inactive | inactive | inactive | inactive | inactive | inactive | inactive | inactive | inactive | inactive | inactive | – | – | – | – | inactive | inactive
CCC(C)c1cc([N+](=O)[O-])cc([N+](=O)[O-])c1O (configuration not stated) | inactive and 864 nM (active) | inactive | inactive | – | inactive and 1.22 µM (active) | inactive | inactive | inactive | inactive | inactive | inactive | inactive | inactive | inactive | inactive | inactive | inactive and 344 nM (active) | – | inactive | –
CC(C)c1ccc(CO)cc1 | inactive | inactive | inactive | inactive | inactive | inactive | inactive | inactive | inactive | inactive | inactive | inactive | inactive | inactive | – | – | – | – | – | inactive
CC(C)(OOC(C)(C)c1ccccc1)c1ccccc1 | inactive | inactive | inactive | inactive | inactive | inactive | – | inactive | inactive | inactive | inactive | inactive | inactive | inactive | inactive | inactive | 60.3 µM (active) | inactive | inactive | –
CNC(=O)N(C)c1nnc(C(C)(C)C)s1 | inactive | inactive | inactive | inactive | inactive | inactive | – | inactive | inactive | inactive | inactive | inactive | inactive | inactive | – | – | – | inactive | – | inactive
C=C(C)C(=O)OCC1CO1 (configuration not stated) | inactive | inactive | inactive | inactive | inactive | inactive | – | inactive | inactive | inactive | inactive | inactive | inactive | inactive | inactive | inactive | inactive | inactive | – | inactive
c1ccc(P(c2ccccc2)c2ccccc2)cc1 | inactive | inactive | inactive | inactive | inactive | inactive | inactive | inactive | inactive | inactive | inactive | inactive | inactive | inactive | inactive | inactive | – | inactive | inactive | inactive
CC1(C)C(C=C(Cl)Cl)C1C(=O)OC(C#N)c1cccc(Oc2ccccc2)c1 (configuration not stated) | inactive | inactive | inactive | inactive | – | inactive | inactive | inactive | inactive | inactive | inactive | inactive | inactive | inactive | inactive | – | – | inactive | inactive | –
CCOC(=O)C(C)OC(=O)c1cc(Oc2ccc(C(F)(F)F)cc2Cl)ccc1[N+](=O)[O-] (configuration not stated) | inactive | inactive | inactive | inactive | – | inactive | inactive | inactive | inactive | inactive | inactive | inactive | inactive | inactive | inactive | inactive | 21.6 µM (active) and 61.1 µM (active) | – | – | inactive
Oc1cc(Cl)ccc1Oc1ccc(Cl)cc1Cl | inactive | inactive | 3.95 µM (active) | – | 11.1 µM (active) | inactive | – | inactive | inactive | inactive | inactive | inactive | inactive | inactive | inactive | – | 4.22 µM (active) and 352 nM (active) | inactive | inactive | –
CCN(N=O)C(N)=O | inactive | inactive | inactive | inactive | inactive | inactive | – | inactive | inactive | inactive | inactive | inactive | inactive | inactive | inactive | – | inactive | inactive | – | inactive
CCC(=O)O[C@H]1CC[C@H]2[C@@H]3CCC4=CC(=O)CC[C@]4(C)[C@H]3CC[C@]12C | inactive | inactive | inactive and 61.1 µM (active) | inactive | inactive | inactive | inactive | inactive | inactive | inactive | inactive | inactive | inactive | inactive | inactive | 5.12 µM (active) and 4.9 µM (active) | – | – | – | inactive
Oc1c(Cl)c(Cl)c(Cl)c(Cl)c1Cl | 3.37 µM (active) and 3.43 µM (active) | inactive | inactive | – | inactive | inactive | inactive | inactive | inactive | inactive | inactive | inactive | inactive | inactive | inactive | – | 3.78 µM (active) and 1.53 µM (active) | inactive | – | –
CCN(CC)N=O | inactive | – | inactive | inactive | inactive | inactive | – | inactive | inactive | inactive | inactive | inactive | inactive | inactive | – | – | inactive | inactive | inactive | inactive
